# Laboratory results from PubChem BioAssay AID1159580 (chemical genetic matrix, 2015).
# Screen size: about 5,500 compounds; about 2,000 (36%) were called active. About 18% were inconclusive and are not listed. The list shows a part of the results. Values without a mark were called inactive. No stated cut-off is given here; in the data, active means normalized growth mostly below about 0.91 (no sharp cut-off); inconclusive means no clear call, values can overlap the other calls; inactive means mostly above about 0.92.
# Experiment: chemical genetic growth profiling, strain panel (AID 1159580);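 further: tested at 20 µM; growth read once vehicle control cultures reached saturation at 30 °C; 1 = growth at the plate median or of vehicle wells; lower values mean less growth of the strain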
# Conditions: growth OD
structure (smiles),measurement,setting,value
COc1ccc(CCN2CCC(Nc3nc4ccccc4n3Cc3ccc(F)cc3)CC2)cc1,normalized growth,"S. cerevisiae deletion strains, locus YJR066W, strain TOR1, active compounds read low",0.931
same,normalized growth,"S. cerevisiae deletion strains, locus YKL009W, strain mrt4, active compounds read low",0.99
same,normalized growth,"S. cerevisiae deletion strains, locus YKL068W, active compounds read low",0.991
same,normalized growth,"S. cerevisiae deletion strains, locus YKL085W, strain MDH1 (second series), active compounds read low",1.04
same,normalized growth,"S. cerevisiae deletion strains, locus YKL085W, strain MDH1, active compounds read low",1.04
same,normalized growth,"S. cerevisiae deletion strains, locus YKL160W, strain elf1, active compounds read low",0.961
same,normalized growth,"S. cerevisiae deletion strains, locus YKL190W, strain CNB1, active compounds read low",0.992
same,normalized growth,"S. cerevisiae deletion strains, locus YKR001C, strain vps1, active compounds read low",0.999
same,normalized growth,"S. cerevisiae deletion strains, locus YKR026C, strain gcn3, active compounds read low",0.945
same,normalized growth,"S. cerevisiae deletion strains, locus YKR091W, strain srl3, active compounds read low",0.987
same,normalized growth,"S. cerevisiae deletion strains, locus YLL001W, strain dnm1, active compounds read low",0.954
same,normalized growth,"S. cerevisiae deletion strains, locus YLL026W, active compounds read low",0.974
same,normalized growth,"S. cerevisiae deletion strains, locus YLL041C, strain sdh2, active compounds read low",0.969
same,normalized growth,"S. cerevisiae deletion strains, locus YLR027C, strain aat2, active compounds read low",0.978
same,normalized growth,"S. cerevisiae deletion strains, locus YLR039C, strain RIC1, active compounds read low",1.19
same,normalized growth,"S. cerevisiae deletion strains, locus YLR058C, strain SHM2, active compounds read low",0.974
same,normalized growth,"S. cerevisiae deletion strains, locus YLR102C, strain apc9, active compounds read low",0.991
same,normalized growth,"S. cerevisiae deletion strains, locus YLR113W, strain HOG1, active compounds read low",0.976
same,normalized growth,"S. cerevisiae deletion strains, locus YLR221C, strain rsa3, active compounds read low",0.951
same,normalized growth,"S. cerevisiae deletion strains, locus YLR258W, strain gsy2, active compounds read low",0.962
same,normalized growth,"S. cerevisiae deletion strains, locus YLR262C, strain YPT6 (second series), active compounds read low",1.05
same,normalized growth,"S. cerevisiae deletion strains, locus YLR262C, strain YPT6, active compounds read low",1.21
same,normalized growth,"S. cerevisiae deletion strains, locus YLR268W, strain sec22, active compounds read low",0.969
same,normalized growth,"S. cerevisiae deletion strains, locus YLR320W, strain mms22, active compounds read low",0.85 (active)
same,normalized growth,"S. cerevisiae deletion strains, locus YLR330W, strain CHS5, active compounds read low",0.995
same,normalized growth,"S. cerevisiae deletion strains, locus YLR342W, strain FKS1 (second series), active compounds read low",0.945
same,normalized growth,"S. cerevisiae deletion strains, locus YLR342W, strain FKS1, active compounds read low",0.969
same,normalized growth,"S. cerevisiae deletion strains, locus YLR357W, strain rsc2, active compounds read low",0.986
same,normalized growth,"S. cerevisiae deletion strains, locus YLR370C, strain arc18, active compounds read low",0.892 (active)
same,normalized growth,"S. cerevisiae deletion strains, locus YLR371W, strain rom2, active compounds read low",0.986
same,normalized growth,"S. cerevisiae deletion strains, locus YLR384C, strain iki3, active compounds read low",1
same,normalized growth,"S. cerevisiae deletion strains, locus YLR418C, strain cdc73, active compounds read low",0.943
same,normalized growth,"S. cerevisiae deletion strains, locus YML016C, strain PPZ1, active compounds read low",0.979
same,normalized growth,"S. cerevisiae deletion strains, locus YML032C, strain rad52, active compounds read low",0.955
same,normalized growth,"S. cerevisiae deletion strains, locus YML120C, strain ndi1, active compounds read low",0.978
same,normalized growth,"S. cerevisiae deletion strains, locus YML124C, strain tub3, active compounds read low",0.991
same,normalized growth,"S. cerevisiae deletion strains, locus YMR058W, strain fet3, active compounds read low",0.865 (active)
same,normalized growth,"S. cerevisiae deletion strains, locus YMR078C, strain ctf18, active compounds read low",0.987
same,normalized growth,"S. cerevisiae deletion strains, locus YMR125W, strain sto1, active compounds read low",0.964
same,normalized growth,"S. cerevisiae deletion strains, locus YMR129W, active compounds read low",0.995
same,normalized growth,"S. cerevisiae deletion strains, locus YMR205C, strain PFK2, active compounds read low",0.908
same,normalized growth,"S. cerevisiae deletion strains, locus YMR223W, strain ubp8, active compounds read low",0.988
same,normalized growth,"S. cerevisiae deletion strains, locus YMR231W, strain pep5, active compounds read low",0.997
same,normalized growth,"S. cerevisiae deletion strains, locus YMR263W, strain SAP30, active compounds read low",0.997
same,normalized growth,"S. cerevisiae deletion strains, locus YMR307W, strain GAS1, active compounds read low",0.894
same,normalized growth,"S. cerevisiae deletion strains, locus YNL067W, strain RPL9B, active compounds read low",0.982
same,normalized growth,"S. cerevisiae deletion strains, locus YNL071W, strain lat1, active compounds read low",0.959
same,normalized growth,"S. cerevisiae deletion strains, locus YNL128W, strain TEP1, active compounds read low",0.984
same,normalized growth,"S. cerevisiae deletion strains, locus YNL153C, strain GIM3, active compounds read low",1
same,normalized growth,"S. cerevisiae deletion strains, locus YNL183C, strain NPR1, active compounds read low",0.946
same,normalized growth,"S. cerevisiae deletion strains, locus YNL209W, strain ssb2, active compounds read low",0.962
same,normalized growth,"S. cerevisiae deletion strains, locus YNL233W, strain BNI4, active compounds read low",0.959
same,normalized growth,"S. cerevisiae deletion strains, locus YNL250W, strain rad50, active compounds read low",0.988
same,normalized growth,"S. cerevisiae deletion strains, locus YNL271C, strain bni1, active compounds read low",0.982
same,normalized growth,"S. cerevisiae deletion strains, locus YNL298W, strain CLA4, active compounds read low",0.987
same,normalized growth,"S. cerevisiae deletion strains, locus YNL307C, strain MCK1, active compounds read low",0.969
same,normalized growth,"S. cerevisiae deletion strains, locus YNL322C, strain KRE1 (second series), active compounds read low",0.991
same,normalized growth,"S. cerevisiae deletion strains, locus YNR049C, strain mso1, active compounds read low",0.96
same,normalized growth,"S. cerevisiae deletion strains, locus YNR052C, strain pop2, active compounds read low",0.982
same,normalized growth,"S. cerevisiae deletion strains, locus YOL006C, strain TOP1, active compounds read low",0.759
same,normalized growth,"S. cerevisiae deletion strains, locus YOL012C, strain htz1",0.955
same,normalized growth,"S. cerevisiae deletion strains, locus YOL147C, strain pex11, active compounds read low",0.99
same,normalized growth,"S. cerevisiae deletion strains, locus YOR001W, strain rrp6, active compounds read low",0.881 (active)
same,normalized growth,"S. cerevisiae deletion strains, locus YOR061W, strain CKA2, active compounds read low",0.969
same,normalized growth,"S. cerevisiae deletion strains, locus YOR069W, strain VPS5, active compounds read low",0.993
same,normalized growth,"S. cerevisiae deletion strains, locus YOR070C, strain gyp1, active compounds read low",0.944
same,normalized growth,"S. cerevisiae deletion strains, locus YOR080W, strain dia2, active compounds read low",1
same,normalized growth,"S. cerevisiae deletion strains, locus YOR083W, strain WHI5, active compounds read low",0.927
same,normalized growth,"S. cerevisiae deletion strains, locus YOR106W, strain vam3, active compounds read low",0.969
same,normalized growth,"S. cerevisiae deletion strains, locus YOR136W, strain idh2, active compounds read low",0.98
same,normalized growth,"S. cerevisiae deletion strains, locus YOR144C, strain elg1, active compounds read low",0.986
same,normalized growth,"S. cerevisiae deletion strains, locus YOR184W, strain ser1, active compounds read low",0.953
same,normalized growth,"S. cerevisiae deletion strains, locus YOR231W, strain MKK1, active compounds read low",0.973
same,normalized growth,"S. cerevisiae deletion strains, locus YOR265W, strain rbl2, active compounds read low",0.993
same,normalized growth,"S. cerevisiae deletion strains, locus YOR270C, strain vph1, active compounds read low",0.607 (active)
same,normalized growth,"S. cerevisiae deletion strains, locus YOR290C, strain snf2, active compounds read low",0.633 (active)
same,normalized growth,"S. cerevisiae deletion strains, locus YOR316C, strain cot1, active compounds read low",0.994
same,normalized growth,"S. cerevisiae deletion strains, locus YPL051W, strain arl3, active compounds read low",0.968
same,normalized growth,"S. cerevisiae deletion strains, locus YPL078C, strain atp4, active compounds read low",0.975
same,normalized growth,"S. cerevisiae deletion strains, locus YPL106C, strain sse1, active compounds read low",0.894
same,normalized growth,"S. cerevisiae deletion strains, locus YPL240C, strain hsp82, active compounds read low",0.986
same,normalized growth,"S. cerevisiae deletion strains, locus YPL241C, strain CIN2, active compounds read low",0.992
same,normalized growth,"S. cerevisiae deletion strains, locus YPL256C, strain CLN2, active compounds read low",0.982
same,normalized growth,"S. cerevisiae deletion strains, locus YPR119W, strain clb2, active compounds read low",0.988
same,normalized growth,"S. cerevisiae deletion strains, locus YPR141C, strain kar3, active compounds read low",0.991
same,normalized growth,"S. cerevisiae deletion strains, locus YPR163C, strain tif3, active compounds read low",0.988
same,normalized growth,"S. cerevisiae deletion strains, locus YPR167C, strain met16, active compounds read low",0.976
same,normalized growth,"S. cerevisiae deletion strains, strain wtn01, active compounds read low",0.974
same,normalized growth,"S. cerevisiae strains, strain wild type, active compounds read low",0.986
